Measurements as given in PubChem BioAssay (NCI).
About 83,000 compounds went through this panel and 20% of them were active in at least one assay; those are over-represented in the sample as a whole.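 Interpretation: 100, growth as untreated; towards 0, rising growth inhibition; 0, no net growth; 0 to -100, cell death. Compounds scoring below 10 were considered active.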 A number with no mark means an inactive call. The source made the active and inactive calls.

Experiments:
Test in all cases: NCI-60 one-dose screen, 48 h (100 = growth as untreated, 0 = no growth, -100 = all killed)
Conditions in all cases: 10 µM
HCT-15 colon = system: HCT-15 colon
HT29 colon = system: HT29 colon
SNB-75 CNS = system: SNB-75 CNS
SNB-19 CNS = system: SNB-19 CNS
U251 CNS = system: U251 CNS
PC-3 prostate = system: PC-3 prostate
SK-MEL-5 melanoma = system: SK-MEL-5 melanoma
UACC-62 melanoma = system: UACC-62 melanoma
LOX IMVI melanoma = system: LOX IMVI melanoma
SK-MEL-28 melanoma = system: SK-MEL-28 melanoma

SMILES	growth (HCT-15 colon)	growth (HT29 colon)	growth (SNB-75 CNS)	growth (SNB-19 CNS)	growth (U251 CNS)	growth (PC-3 prostate)	growth (SK-MEL-5 melanoma)	growth (UACC-62 melanoma)	growth (LOX IMVI melanoma)	growth (SK-MEL-28 melanoma)
COc1ccc(C2=Cc3ccc(OC(C)=O)cc3OC2)cc1	82.4%	97.2%	107%	98.8%	89.3%	90.5%	90.6%	85.4%	82.7%	112%
O=C(CCc1ccccc1)N1CCN(C(=O)CCc2ccccc2)CC1	108%	101%	93.9%	99.6%	104%	94.3%	105%	95.4%	95%	108%
C=CCNC(=S)NN	90.7%	55.5%	95.3%	94.4%	77.4%	58.4%	99.5%	99.6%	97.3%	104%
CCCC(C)c1ccc(OCCCCCCN2CCNCC2)cc1 (stereo not given)	-39.3% (active)	5.51% (active)	35.9%	56%	-2.39% (active)	49.4%	53.5%	-46.4% (active)	-88.3% (active)	13.2%
COc1cc(CSc2nc3ccc(C)cc3c(=O)n2Cc2ccccc2)cc(OC)c1OC	29.2%	10.5%	-4.08% (active)	58.1%	33.1%	45.9%	17.8%	21.4%	39.8%	52%
CCCc1ccnc(NS(=O)(=O)c2ccc(N)cc2)n1	105%	72.9%	88.2%	76.6%	54.6%	60.7%	84.3%	85.7%	82.9%	78.9%
O=C(COc1ccc(Cl)cc1Cl)Oc1coc(CSc2nc3ccccc3s2)cc1=O	103%	114%	112%	103%	97.3%	106%	-78% (active)	70.5%	90.5%	131%
COc1ccc(C(=O)c2sc3nc(-c4cccs4)ccc3c2N)cc1OC	37.4%	14%	52.1%	71.7%	59%	39%	24.3%	59%	55%	59.2%
S=C(Cc1ccc(-c2ccccc2)cc1)N1CCOCC1	104%	103%	83.1%	110%	96.6%	76.7%	92.9%	87.2%	92%	106%
CCCCCCCOc1cccc(/C=C2/C(=O)N=C3SCCCN32)c1	60.8%	63.9%	75.1%	63.4%	51%	70.4%	63.7%	54.9%	44.9%	82.3%
N#Cc1cnc2ccc(NCc3cnc[nH]3)cc2c1Nc1ccc(F)c(Cl)c1	88.4%	82%	86.4%	76.8%	58.8%	70.1%	87.5%	83%	58.2%	98%
CC1(C)CC(OCCCC[P+](c2ccccc2)(c2ccccc2)c2ccccc2)CC(C)(C)N1O	9.52% (active)	10.6%	-3.17% (active)	3.91% (active)	8.32% (active)	-45.6% (active)	-98.4% (active)	-35.9% (active)	-74.2% (active)	-55.8% (active)
CC(=O)CS(C)(=O)=O	110%	107%	96.9%	102%	102%	103%	98%	108%	101%	113%
COc1ccc(C2CC(c3ccc(-c4ccccc4)cc3)=NN2c2ccc(S(N)(=O)=O)cc2)cc1 (stereo not given)	45.6%	48.6%	81.7%	65.2%	66.8%	19.7%	85.5%	71.1%	50.3%	85.4%
CC(C)/C(=N/O)c1ccccc1	110%	97.4%	94.5%	102%	112%	102%	104%	107%	94.5%	113%
